Test systems include ROCK1; ROCK2; ROS1.
Details in all cases: concentration: 1 μM, replicates: in singlicate; n = 1
The subject of experiment [1] is RPS6KA4(Kin.Dom.1-N-terminal).
The test system of experiment [2] is RPS6KA4(Kin.Dom.2-C-terminal).
For experiment [3], the system named is RPS6KA5(Kin.Dom.1-N-terminal).
The test system of experiment [4] is RPS6KA5(Kin.Dom.2-C-terminal).
Experiment [5] concerns T1, RSK1(Kin.Dom.1-N-terminal).
T1 construct: gene RPS6KA1

In experiment [6] the test system is T2, RSK1(Kin.Dom.2-C-terminal).
T2 construct: gene RPS6KA1

For experiment [7], the system named is T3, RSK2(Kin.Dom.1-N-terminal).
T3 construct: gene RPS6KA3
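Note: KINOMEscan kinase panel screen.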

For the compound `Clc1cc(Cl)cc(Nc2ccnc(Nc3cc(Cl)cc(Cl)c3)n2)c1` [GSK175726], the “%Inh” value in the experiment on ROCK1 was determined as 4%; with ROCK2 it was 0%; in the experiment with ROS1, 37%; in experiment [1] it was 0%; in experiment [2], 0%; in [3], 8%. The “%Inh” value was 9% in [4], 1% in experiment [5], 26% in experiment [6] and 0% in [7].
For `Cc1cccc(-c2nc(C)cc(Nc3ccncc3)n2)n1` [GSK257997], the “%Inh” value in the experiment with ROCK1 was 25%; in the experiment on ROCK2, 10%; in the experiment with ROS1 it was 43%; in experiment [1], 8%; in [2], 0%; in experiment [3] it was 7%. Also, the “%Inh” value in experiment [4] was 0%; in experiment [5] it was 29%; in experiment [6], 2%; in experiment [7] it was 0%.
Consider `Cc1cccc(-c2cc(Nc3ccncc3)c3ccccc3n2)n1` [GSK223675], for which the “%Inh” value in the experiment with ROCK1 was 0%; in the experiment with ROCK2, 0%; in the experiment with ROS1, 0%; in experiment [1], 0%; in experiment [2] it was 0%; in experiment [3], 5%. In addition, the “%Inh” value worked out at 100% in [4], 30% in [5], 35% in experiment [6] and 0% in experiment [7].
Take `Cl.Oc1ccc(-c2nc(-c3ccccc3)[nH]c2-c2ccncc2)cc1` [SB-428218]: the “%Inh” value with ROCK1 came to 70%; in the experiment on ROCK2 it was 61%; in the experiment on ROS1 it was 0%; in experiment [1], 0%; in experiment [2], 0%; in experiment [3], 0%. Moreover, the “%Inh” value stood at 11% in experiment [4], 30% in experiment [5], 0% in experiment [6] and 6% in experiment [7].
As for `COc1cc(Nc2nccc(N3CCC(NC(=O)Nc4cc(C)ccc4C)C3)n2)cc(OC)c1OC` (stereo not drawn) [GSK1379762], the “%Inh” value with ROCK1 was 12%; with ROCK2, 2%; in the experiment on ROS1, 42%; in experiment [1], 8%; in experiment [2], 0%; in experiment [3], 22%. The “%Inh” value in [4] is given as 2%; in [5], 2%; in experiment [6], 0%; in experiment [7], 0%.
`Cc1cccc(-c2nc(Nc3cccc(C(N)=O)c3)c3ccccc3n2)n1` [GW876019]: the “%Inh” value in the experiment on ROCK1 worked out at 1%; in the experiment with ROCK2 it was 15%; with ROS1, 0%; in experiment [1], 27%; in experiment [2], 0%; in [3], 0%. For the same compound, the “%Inh” value in experiment [4] was determined as 0%; in experiment [5], 0%; in experiment [6], 46%; in [7], 1%.
For the compound `CCCc1ccc(S(=O)(=O)NC2CCN(c3ccnc(Nc4ccc(F)cc4)n3)C2)cc1` (stereo not drawn) [GSK1379715], the “%Inh” value was determined as 11% with ROCK1; 0% in the experiment on ROCK2; 0% in the experiment with ROS1; 0% in experiment [1]; 0% in experiment [2]; 0% in experiment [3]. In addition, the “%Inh” value is 0% in [4], 7% in experiment [5], 0% in [6] and 8% in [7].
As to `Nc1nc(-c2nccs2)c(-c2ccnc3ccccc23)s1` [GW693542], the “%Inh” value in the experiment with ROCK1 stood at 14%; in the experiment with ROCK2, 18%; in the experiment on ROS1 it was 0%; in [1], 20%; in [2], 0%; in experiment [3] it was 20%. Further, the “%Inh” value in experiment [4] came to 0%; in experiment [5] it was 20%; in experiment [6] it was 0%; in experiment [7], 0%.
On to `Cc1cccc(-c2nc(-c3ccc(S(C)(=O)=O)cc3)sc2-c2ccnc(NCCc3ccccc3)c2)c1`, for which the “%Inh” value with ROCK1 is given as 0%; with ROCK2 it was 0%; in the experiment on ROS1, 0%; in experiment [1], 5%; in experiment [2], 2%; in experiment [3] it was 18%. Further, the “%Inh” value in experiment [4] was 0%; in [5], 0%; in experiment [6], 8%; in [7], 0%.
Take `Cl.c1ccc(-c2n[nH]cc2-c2ccnc(-c3ccc(CN4CCOCC4)cc3)c2)nc1` [GW776245]: the “%Inh” value (with ROCK1; in the experiment on ROCK2; in the experiment on ROS1; in experiment [1]; in [2]; in experiment [3]) was 0% each time. The “%Inh” value in [4] is 44%; in experiment [5], 0%; in experiment [6], 17%; in experiment [7] it was 34%.
On to `Cc1ccc(C(=O)Nc2ccc(Nc3ccnc4cc(-c5ccccn5)ccc34)cc2O)cc1.Cl` [GW440146], for which the “%Inh” value in the experiment on ROCK1 is listed as 13%; in the experiment on ROCK2, 19%; with ROS1, 16%; in experiment [1], 20%; in [2] it was 0%; in experiment [3], 16%. Also, the “%Inh” value in experiment [4] is recorded as 0%; in experiment [5], 6%; in experiment [6], 0%; in [7], 0%.
For `COC(=O)c1c(-c2ccccc2)c2cc(OC)ccc2c(=O)n1Cc1ccccc1`, the “%Inh” value with ROCK1 was 0%; with ROCK2, 0%; in the experiment on ROS1, 0%; in [1], 0%; in experiment [2], 4%; in [3], 15%. The “%Inh” value is reported as 0% in [4], 11% in experiment [5], 18% in [6] and 0% in experiment [7].
For `Cc1cc(NCC(c2ccccc2)c2ccccc2)nc(NCc2ccc(C(F)(F)F)cc2)n1` [GW497681], the “%Inh” value with ROCK1 amounted to 0%; in the experiment with ROCK2 it was 23%; with ROS1, 0%; in [1], 0%; in [2] it was 0%; in experiment [3], 0%. Moreover, the “%Inh” value in experiment [4] is recorded as 1%; in [5], 0%; in [6], 6%; in experiment [7], 0%.
As for `COc1ccccc1CNC(=O)c1cc(C(=O)c2ccccc2C)c[nH]1` [GSK364507], the “%Inh” value in the experiment on ROCK1 was 12%; with ROCK2, 10%; in the experiment with ROS1 it was 0%; in experiment [1], 5%; in [2], 0%; in experiment [3], 5%. Further, the “%Inh” value in experiment [4] is 21%; in experiment [5] it was 25%; in experiment [6] it was 0%; in experiment [7], 4%.
For the compound `CCn1c(-c2cccnc2O)nc2cnccc21` [SB-736715], the “%Inh” value with ROCK1 is 11%; in the experiment with ROCK2, 0%; in the experiment on ROS1 it was 0%; in experiment [1], 0%; in [2], 0%; in experiment [3], 0%. The “%Inh” value in [4] was 0%; in experiment [5], 0%; in experiment [6], 0%; in experiment [7], 4%.
Regarding `Cc1ccc(-c2cc(-c3c[nH]nc3-c3ccccn3)ccn2)cc1` [GW684088], the “%Inh” value is recorded as 25% with ROCK1; 17% in the experiment with ROCK2; 37% with ROS1; 2% in experiment [1]; 0% in [2]; 2% in [3]. In addition, the “%Inh” value is 19% in experiment [4], 8% in experiment [5], 24% in [6] and 6% in experiment [7].
For `CC(C)(C)c1ccc(C(=O)Nc2cn3cc(Cl)ccc3n2)cc1`, the “%Inh” value in the experiment on ROCK1 was determined as 0%; in the experiment on ROCK2 it was 0%; with ROS1 it was 0%; in experiment [1], 7%; in [2], 5%; in experiment [3], 0%. In addition, the “%Inh” value came to 0% in [4], 0% in [5], 20% in experiment [6] and 26% in experiment [7].
For `Cc1cc(-c2ccc3c(c2)CC[C@@H](N[C@@H](C)c2ccccc2)C3)cnc1N.Cl` [GW412617], the “%Inh” value in the experiment with ROCK1 came out at 7%; in the experiment on ROCK2, 5%; in the experiment on ROS1, 15%; in [1], 16%; in [2], 0%; in experiment [3], 6%. Moreover, the “%Inh” value in experiment [4] stood at 0%; in experiment [5], 0%; in experiment [6], 8%; in [7], 4%.

The record behind these values is publication PMC5540273 (PLoS ONE, 2017).
